Laboratory results as given in PubChem BioAssay (NCATS).
Inconclusive results are not listed. Calls of active or inactive are those of the source. Unless noted, the call rests on the fitted dose curve; in most records, active means well fitted curve in the direction sought with a large enough effect; inconclusive means small, poorly fitted or top-dose-only effect, or another doubt; inactive means no such curve, though single readings can be large; an effect the other way counts as inactive or inconclusive.

How the values were obtained:
[1] = target: Atrial natriuretic peptide receptor 1 (Homo sapiens) (UniProt P16066); experiment: Natriuretic polypeptide receptor (hNpr1) antagonism - Pilot CMLD screen (AID 1347052; calls by dose curve;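 further: HEK293 cells with hNpr1 stimulated by hNppA peptide at 0.1 nM; cGMP level read as GloSensor luciferase luminescence after agonist stimulation; series mostly up to about 9.2 µM; on the % scale 0 is the no-effect control and ±100 the full control effect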)
[2] = P-glycoprotein substrates identified in KB-8-5-11 adenocarcinoma cell line, qHTS therapeutic library screen (AID 1346987); further: potency means the concentration at half of the fitted maximal effect; nearly all actives have a fitted effect of over 65% in size
Summary of the method: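 Steps: plate 500 KB-8-5-11 cells/well in DMEM + 10% FCS (colchicine removed); pin compounds in dose-response; incubate 72 h, 37 degree C, 5% CO2; add CellTiter-Glo, 5 min; read luminescence.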

[3] = Primary qHTS for inhibitors of nuclear receptor binding SET domain protein 2 (NSD2) in an isogenic RCH-ACV NSD2 p.E1099K mutant (9B) (AID 1645876); further: potency means the concentration at half of the fitted maximal effect; nearly all actives have a fitted effect of over 70% in size
[4] = Primary qHTS for inhibitors of nuclear receptor binding SET domain protein 2 (NSD2) in an RCH-ACV wild type WT cells (2C) (AID 1645877); further: potency means the concentration at half of the fitted maximal effect; nearly all actives have a fitted effect of over 70% in size
[5] = target: Glutathione peroxidase 1 (Homo sapiens) (UniProt P07203); experiment: Primary qHTS Assay for Inhibitors of Recombinant Selenoprotein Glutathione Peroxidase 1 (GPX1) (AID 1845191); further: nearly all actives have a fitted effect of over 65% in size
Summary of the method: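 10 nM GPX1 + cpd, 30 min RT; start w/ 1 mM GSH, 0.5 mM cumene hydroperoxide, 0.5 mM NADPH, 100 nM GR, 0.01% BSA; buffer 50 mM Tris-HCl pH 7.5, 2 mM EDTA, 150 mM NaCl; Fl 340/450, 0 & 15 min.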

[6] = qHTS drug screen for cell cycle checkpoint inhibitors in PARPi-resistant BRCA-mutant ovarian cancer cell lines. (AID 1963452; calls by dose curve); conditions: PEO1/OlaR viability, CellTiter-Glo luminescence, 96 h, stronger effect = lower value
Summary of the method: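 PEO1, PEO4 and PEO1/OlaR ovarian cancer cells, 600 per well, exposed 96 h at 37C to a dilution series. Viability read by CellTiter-Glo luminescence, normalized to DMSO and empty wells; activity summarized as Z-AUC.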

Sequence of Glutathione peroxidase 1 (Homo sapiens) (P07203 whole entry, looked up): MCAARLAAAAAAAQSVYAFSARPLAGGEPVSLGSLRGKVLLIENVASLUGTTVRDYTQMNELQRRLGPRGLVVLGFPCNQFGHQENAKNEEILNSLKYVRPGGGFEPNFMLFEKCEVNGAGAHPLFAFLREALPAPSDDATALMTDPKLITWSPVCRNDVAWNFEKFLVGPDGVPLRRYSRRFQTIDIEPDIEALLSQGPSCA
Sequence of Atrial natriuretic peptide receptor 1 (Homo sapiens) (P16066 whole entry, looked up): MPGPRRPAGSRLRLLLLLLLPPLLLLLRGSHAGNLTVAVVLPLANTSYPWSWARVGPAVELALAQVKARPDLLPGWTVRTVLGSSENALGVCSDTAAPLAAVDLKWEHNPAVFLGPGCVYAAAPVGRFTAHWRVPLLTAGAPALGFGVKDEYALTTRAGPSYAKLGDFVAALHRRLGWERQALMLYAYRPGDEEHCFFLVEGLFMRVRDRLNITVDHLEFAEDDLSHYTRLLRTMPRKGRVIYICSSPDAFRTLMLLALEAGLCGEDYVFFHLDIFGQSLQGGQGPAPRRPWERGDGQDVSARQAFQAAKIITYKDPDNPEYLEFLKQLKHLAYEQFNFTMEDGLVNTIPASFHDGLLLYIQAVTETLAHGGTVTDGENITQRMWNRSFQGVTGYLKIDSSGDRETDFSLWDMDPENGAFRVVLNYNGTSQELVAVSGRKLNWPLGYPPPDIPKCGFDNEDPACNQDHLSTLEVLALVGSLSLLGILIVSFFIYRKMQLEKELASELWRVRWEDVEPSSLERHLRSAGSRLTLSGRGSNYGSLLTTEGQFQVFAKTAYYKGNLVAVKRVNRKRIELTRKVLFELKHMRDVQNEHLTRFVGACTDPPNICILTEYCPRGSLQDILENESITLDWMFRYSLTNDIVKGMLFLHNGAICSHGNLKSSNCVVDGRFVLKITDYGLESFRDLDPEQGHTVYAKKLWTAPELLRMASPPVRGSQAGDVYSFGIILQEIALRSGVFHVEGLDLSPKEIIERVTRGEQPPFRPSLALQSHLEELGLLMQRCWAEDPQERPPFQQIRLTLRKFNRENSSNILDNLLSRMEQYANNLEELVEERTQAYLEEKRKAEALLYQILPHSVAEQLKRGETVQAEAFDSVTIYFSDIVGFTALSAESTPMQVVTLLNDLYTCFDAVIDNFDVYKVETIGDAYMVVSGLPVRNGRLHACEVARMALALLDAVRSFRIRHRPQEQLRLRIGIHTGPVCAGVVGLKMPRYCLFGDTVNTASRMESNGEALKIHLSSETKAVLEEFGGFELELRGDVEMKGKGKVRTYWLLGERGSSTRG

SMILES: C[C@@H](c1ccccc1)N1C(=O)[C@@H]2[C@H]3[C@H](O)[C@H](O)CC(=NOC[C@@H](O)COCc4ccco4)[C@H]3CC[C@H]2C1=O
- Potency [1]: inactive

SMILES: Clc1ccc2ncc(-c3cccc(NC4CCNC4)n3)n2c1 (configuration not stated)
- Potency [2]: 10.3 µM (active)
- Potency [3]: 1.3 µM (active)
- Potency [4]: 1.16 µM (active)
- Potency [5]: inactive

SMILES: CN[C@@H]1C[C@H]2O[C@@](C)([C@@H]1OC)n1c3ccccc3c3c4c(c5c6ccccc6n2c5c31)C(=O)N[C@H]4O
- Potency [2]: 0.841 µM (active)
- Potency [3]: 0.0215 µM (active)
- Potency [4]: 0.0303 µM (active)
- outcome [5]: inactive [at 9.52 µM]
- Z-AUC [6]: -0.878 (inactive)
- Z-AUC ([6]; measured here: PEO1 parental Z-AUC): -0.367
- Z-AUC ([6]; measured here: PEO4 Z-AUC): -0.638
